These results are taken from PubChem BioAssay.

Experiment [1] has as its system Hepatitis C virus NS3 helicase. Nature of the experiment: HCV NS3 helicase inhibitors, primary screen, biochemical, fluorescence polarization, LOPAC1280 library (AID 687035; in the data active = inhibition above about 37%). The following applies: Purified HCV NS3 helicase, Cy5-dT15 ssDNA binding fluorescence polarization; stronger effect = higher value; concentration not given here.
A short description of experiment [2]: Cy5 fluorescence quenching or enhancement artefacts, artefact control for HCV NS3 helicase inhibitor project, biochemical, LOPAC1280 (AID 687037). Particulars: Cy5-DNA-NS3h complex fluorescence interference counterscreen.
Experiment [3] can be described thus: stimulators of nuclear beta-catenin in C2C12, primary screen, imaging, WNT3A-conditioned medium, mouse C2C12, NPC library (AID 1117326; in the data active = nuclear beta-catenin stimulation mostly above about 4.2%, no sharp cut-off; inactive = mostly below about 10%). Particulars: stronger effect = higher value.
Experiment [4] can be described thus: stimulators of insulin release from INS-1E, primary screen, cell-based, 5 mM glucose, NPC library (AID 1117329;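 active = compound raises insulin release from rat beta cells at 5 mM glucose, no numeric limit stated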). The following applies: rat INS-1E insulin secretion, at 10 µM, stronger effect = higher value.
Experiment [5] in a line: growth inhibition of GSK3B-pretreated HCT116 cells – cell-based, CellTiter-Glo, 0.2 to 20 µM (AID 1117336;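 active = compounds lowering colon cancer cell viability after pretreatment blocking the GSK3B kinase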). Particulars: HCT116 viability after GSK3B inhibitor, at 20 µM, stronger effect = higher value.
Experiment [6] can be described thus: inhibition of endothelial tube formation, primary screen, imaging, VEGF stimulated, CD31 staining, tube area, NPC library (AID 1117340;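 active = compound that reduces growth-factor-driven endothelial tube area in a mixed cell culture, no cutoff stated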). Particulars: VEGF-stimulated ADSC/ECFC co-culture, at 10 µM, stronger effect = higher value.
Experiment [7] is described as follows: glucagon-like peptide 1 release enhancers, primary assay, NCI-H716 cell line, NPC library (AID 1117341;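 active = compound raises GLP1 secretion from the human gut endocrine cells, with no numeric limit stated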). Particulars: NCI-H716 cells, at 10 µM, stronger effect = higher value.
Experiment [8] is described as follows: HCT116 colon cancer cell growth inhibition, primary screen, CellTiter-Glo luminescence, NPC library (AID 1117342;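 active = compounds that lower survival of HCT116 colon cancer cells in the luminescence readout, no numeric limit stated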). The following applies: at 20 µM (top of the series).
Experiment [9] in a line: CellTiter-Glo luminescent readout of SW480 viability loss, NPC library primary (AID 1117343;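 active = compounds that lower viability of the colon cancer cells in the luminescence readout, with no numeric limit stated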). Particulars: CellTiter-Glo luminescence; at 20 µM (top of the series).
The nature of experiment [10]: decreased DLD-1 cellular survival, CellTiter-Glo luminescent readout, NPC compound collection, primary HTS (AID 1117346;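 active = compounds that lower survival of DLD-1 colon cancer cells in the luminescence readout, no cutoff given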). Particulars: DLD-1 viability, CellTiter-Glo luminescence; at 20 µM (top of the series).
The target in experiment [11] is 6-phosphogluconate dehydrogenase, decarboxylating (Homo sapiens) (UniProt P52209). Nature of the experiment: 6PGD enzyme inhibitors, primary screen, biochemical, human, recombinant enzyme, NADPH absorbance (AID 1159550;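 active = at least 20% inhibition of 6-phosphogluconate dehydrogenase activity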). Particulars: recombinant 6PGD, NADPH absorbance 341 nm; at 10 µM; stronger effect = higher value.
6-phosphogluconate dehydrogenase, decarboxylating (Homo sapiens), sequence (P52209 whole entry, looked up): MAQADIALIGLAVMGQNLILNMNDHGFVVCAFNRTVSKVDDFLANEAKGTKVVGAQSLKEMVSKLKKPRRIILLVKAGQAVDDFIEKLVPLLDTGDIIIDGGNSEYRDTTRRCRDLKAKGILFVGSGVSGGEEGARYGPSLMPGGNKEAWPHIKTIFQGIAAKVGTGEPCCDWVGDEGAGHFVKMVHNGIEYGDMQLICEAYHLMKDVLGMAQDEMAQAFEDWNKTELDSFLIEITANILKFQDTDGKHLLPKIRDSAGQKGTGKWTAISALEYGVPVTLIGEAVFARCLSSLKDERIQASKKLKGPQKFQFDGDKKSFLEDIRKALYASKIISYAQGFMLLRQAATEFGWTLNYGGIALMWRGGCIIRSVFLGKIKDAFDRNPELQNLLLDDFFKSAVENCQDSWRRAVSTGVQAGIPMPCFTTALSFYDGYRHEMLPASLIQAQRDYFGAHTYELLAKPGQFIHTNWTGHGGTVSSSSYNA
For experiment [12], the target named is Calcium-dependent protein kinase 1 (Plasmodium falciparum (isolate 3D7)) (UniProt P62344). Nature of the experiment: PfCDPK1 kinase inhibitors, biochemical, TCAMS library (AID 1159585; cut-off not given, nearly all actives have IC50 up to about 0.98 µM;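 note: inhibitors leave more ATP so luminescence rises with inhibition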). The following applies: recombinant PfCDPK1, Kinase-Glo ATP depletion luminescence.
Calcium-dependent protein kinase 1 (Plasmodium falciparum (isolate 3D7)), sequence (P62344 whole entry, looked up): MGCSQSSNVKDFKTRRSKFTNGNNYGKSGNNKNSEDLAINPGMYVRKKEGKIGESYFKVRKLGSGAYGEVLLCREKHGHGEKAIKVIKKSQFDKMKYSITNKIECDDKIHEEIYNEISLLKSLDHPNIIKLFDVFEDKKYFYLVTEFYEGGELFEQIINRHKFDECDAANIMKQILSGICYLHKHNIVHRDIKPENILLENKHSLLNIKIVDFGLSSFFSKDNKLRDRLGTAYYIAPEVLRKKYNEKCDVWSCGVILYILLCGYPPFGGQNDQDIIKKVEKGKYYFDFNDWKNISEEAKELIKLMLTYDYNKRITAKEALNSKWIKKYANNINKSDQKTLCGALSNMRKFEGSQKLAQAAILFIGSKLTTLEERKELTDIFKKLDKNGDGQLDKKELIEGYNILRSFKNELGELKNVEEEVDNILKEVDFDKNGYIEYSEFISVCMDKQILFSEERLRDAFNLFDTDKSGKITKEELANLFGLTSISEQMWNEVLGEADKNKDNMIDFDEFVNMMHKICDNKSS
Experiment [13] has as its target Plasmodium falciparum protein kinase 6 (PK6, PF3D7_1337100) (UniProt Q8IDW1). As to the kind of experiment: PfPK6 kinase inhibitors, biochemical, TCAMS library (AID 1159586). Particulars: recombinant PfPK6, Kinase-Glo ATP depletion luminescence.

Molecules are shown by their SMILES. For some assays here: Results with a measured potency or affinity are listed apart. Activity calls are given as the source filed them. Unless noted, the rule behind the calls is not given here.

Plasmodium falciparum protein kinase 6 (PK6, PF3D7_1337100), sequence (Q8IDW1 1-305): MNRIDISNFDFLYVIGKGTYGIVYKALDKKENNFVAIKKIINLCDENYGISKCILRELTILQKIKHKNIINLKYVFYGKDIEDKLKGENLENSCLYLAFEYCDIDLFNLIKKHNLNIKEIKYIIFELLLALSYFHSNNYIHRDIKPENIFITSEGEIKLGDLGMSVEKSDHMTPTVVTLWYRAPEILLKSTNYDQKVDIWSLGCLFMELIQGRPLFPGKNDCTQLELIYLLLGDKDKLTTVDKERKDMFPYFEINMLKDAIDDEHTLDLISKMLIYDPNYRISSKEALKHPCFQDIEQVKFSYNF

As for `C[N+](C)(C)CCOC(N)=O`, the results for the inhibition in experiment [1] and in experiment [11] were -1% (inactive) and -13.5% (inactive), respectively. The fluorescence ratio (interference) in [2] is 0.9 (inactive). Moreover, the nuclear beta-catenin stimulation in experiment [3] (at 10 µM) is -0.5% (inactive); in experiment [3] (stimulation, at 2 µM), 2.3%. For the same compound, the insulin secretion stimulation in experiment [4] is -0.5% (inactive). Moreover, the viability decrease in [5] was 1.3% (inactive). For the same compound, the tube area decrease in experiment [6] was -7.7% (inactive). Moreover, the GLP1 secretion stimulation in experiment [7] was 2.2% (inactive). Further, the inhibition of viability in [8] was -2.4% (inactive). Moreover, the viability decrease (inhibition) in experiment [9] is -4.8% (inactive); in [10], -12.5% (inactive).
For `N[C@@H](Cc1ccc(O)c(O)c1)C(=O)O`, the values for the inhibition in experiment [1] and in experiment [11] were 1% (inactive) and 2.07% (inactive), respectively. In addition, the fluorescence ratio (interference) in experiment [2] was 1 (inactive). Further, the nuclear beta-catenin stimulation in experiment [3] (at 10 µM) is 1% (inactive); in [3] (stimulation, at 2 µM) it was -0.9%. Further, the insulin secretion stimulation in [4] was 2.9% (inactive). Besides, in [5], the viability decrease is 68.9% (active). Besides, the tube area decrease in experiment [6] is -13.9% (inactive). Also, in experiment [7], the GLP1 secretion stimulation was 1.9% (inactive). The inhibition of viability in experiment [8] is 49.9% (inactive). The values for the viability decrease (inhibition) in [9] and in [10] were 66.7% (active) and 47.5% (inactive), respectively.
As to `Fc1ccc(C(c2ccc(F)cc2)N2CCN(C/C=C/c3ccccc3)CC2)cc1`, the inhibition is -1% (inactive) in [1] and 16.5% (inactive) in experiment [11]. For the same compound, in [2], the fluorescence ratio (interference) was 1 (inactive). The nuclear beta-catenin stimulation is 1.1% (inactive) in [3] (at 10 µM) and -2.5% in [3] (stimulation, at 2 µM). Also, in experiment [4], the insulin secretion stimulation is 2.65% (inactive). In addition, the viability decrease in experiment [5] was 108% (active). In addition, in experiment [6], the tube area decrease is 21.4% (inactive). Also, in [7], the GLP1 secretion stimulation was 0.7% (inactive). Further, the inhibition of viability in [8] was 107% (active). Besides, the viability decrease (inhibition) in experiment [9] was 125% (active); in [10] it was 99.7% (active).
In the case of `O=C(c1ccc(F)cc1)C1CCN(CCn2c(=O)[nH]c3ccccc3c2=O)CC1`, the inhibition was 2% (inactive) in experiment [1] and 8.02% (inactive) in experiment [11]. For the same compound, the fluorescence ratio (interference) in [2] is 1 (inactive). Also, the nuclear beta-catenin stimulation in experiment [3] (at 10 µM) is 0.6% (inactive); in [3] (stimulation, at 2 µM), -1.2%. Moreover, in experiment [4], the insulin secretion stimulation was 2.5% (inactive). Further, the viability decrease in [5] is 19.4% (inactive). In addition, in [6], the tube area decrease is -2.2% (active). The GLP1 secretion stimulation in [7] is 2.6% (inactive). In addition, in experiment [8], the inhibition of viability is 52.6% (active). In addition, the viability decrease (inhibition) in experiment [9] is 19.5% (inactive); in experiment [10], 16.9% (inactive).
Regarding `CC[N+](CC)(CC)CCOc1cccc(OCC[N+](CC)(CC)CC)c1OCC[N+](CC)(CC)CC`, the inhibition in experiment [1] is -2% (inactive); in [11] it was 7.66% (inactive). Besides, the fluorescence ratio (interference) in experiment [2] is 1 (inactive). Besides, the nuclear beta-catenin stimulation in experiment [3] (at 10 µM) was -0.5% (inactive); in experiment [3] (stimulation, at 2 µM), -1.4%. In experiment [4], the insulin secretion stimulation was -1.3% (inactive). Further, the viability decrease in experiment [5] was -8.1% (inactive). In [6], the tube area decrease was -2.2% (inactive). Besides, the GLP1 secretion stimulation in [7] is 1.9% (inactive). The inhibition of viability in [8] was 8.8% (inactive). The viability decrease (inhibition) was -6.2% (inactive) in [9] and -5.3% (inactive) in experiment [10].
As to `O=C(Nc1cccc(C2=NCCN2)c1)Nc1cccc(C2=NCCN2)c1`, the nuclear beta-catenin stimulation is 1.5% (inactive) in experiment [3] (at 10 µM) and 4.9% in experiment [3] (stimulation, at 2 µM). Further, the insulin secretion stimulation in experiment [4] was 0.05% (inactive). In addition, in experiment [5], the viability decrease is 72.2% (active). In experiment [6], the tube area decrease was -57.4% (inactive). The GLP1 secretion stimulation in experiment [7] is -1% (inactive). Further, in experiment [8], the inhibition of viability is 70.7% (active). For the same compound, the viability decrease (inhibition) in [9] is 52.2% (active); in [10], 60.8% (active). The result in experiment [12] and in experiment [13] was inactive.
With `COC(=O)Nc1nc2ccc(C(=O)c3cccs3)cc2[nH]1`, the results for the inhibition in [1] and in experiment [11] were -5% (inactive) and -7.55% (inactive), respectively. Also, the fluorescence ratio (interference) in experiment [2] was 0.9 (inactive). Moreover, the nuclear beta-catenin stimulation in experiment [3] (at 10 µM) was 80.4% (active); in [3] (stimulation, at 2 µM) it was 81.3%. Further, the insulin secretion stimulation in [4] was -0.3% (inactive). In addition, the viability decrease in [5] is 69.2% (active). Besides, the tube area decrease in experiment [6] was 105% (active). For the same compound, the GLP1 secretion stimulation in [7] is -3.1% (inactive). Further, the inhibition of viability in [8] is 60.8% (active). Further, the viability decrease (inhibition) was 22.9% (inactive) in experiment [9] and 58.6% (active) in experiment [10].
